Source: PubChem (National Center for Advancing Translational Sciences (NCATS))
Rows were chosen to be rich in hits. Some 9.8% of all compounds tested hit in one or more screens of this group.
CBFb RUNX1 block: CBF-beta/RUNX1 interaction disruption | Q01196+Q13951 | AlphaScreen CBFb-His/RUNX1-biotin binding, biochemical | Potency, µM (highest dose often 59.8 µM), actives largely listed as inhibitors | 230,000 tested, under 10 active | AID 1477
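CBFb-His/RUNX1-biotin, 30 nM each, preincubated 20 min RT; compound 15 min RT; Ni + streptavidin beads 50 ng each, 90 min RT; AlphaScreen read.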
HPGD inh: inhibitors of human 15-hydroxyprostaglandin dehydrogenase (HPGD); P15428; purified HPGD, NADH fluorescence kinetic, PGE2 substrate; Potency, µM, actives largely listed as inhibitors; 150,000 tested, 4.3% active; AID 894; active = well fitted inhibition curve with a large enough effect, not every such curve was filed as active; inconclusive = small, poorly fitted or top-dose-only effect, or another doubt; inactive = no such curve, though single readings can be large or run the other way
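NADH formation kinetics: reaction with 30 uM PGE2 and 1 mM NAD+ (final), 20 nM enzyme, Tris-HCl pH 8 with Tween 20, after 15 min compound preincubation at room temperature. Fluorescence change, last versus first of five reads.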
ALDH1A1 block: inhibitors of human aldehyde dehydrogenase 1A1. Purified ALDH1A1, NADH fluorescence, propionaldehyde substrate. Potency, µM (top dose mostly 75.3 µM), actives largely listed as inhibitors. 220,000 tested, 7.3% active. AID 1030; active = well fitted inhibition curve with a large enough effect, not every such curve was filed as active; inconclusive = small, poorly fitted or top-dose-only effect, or another doubt; inactive = no such curve, though single readings can be large or run the other way
Target sequence (P00352 whole entry, looked up): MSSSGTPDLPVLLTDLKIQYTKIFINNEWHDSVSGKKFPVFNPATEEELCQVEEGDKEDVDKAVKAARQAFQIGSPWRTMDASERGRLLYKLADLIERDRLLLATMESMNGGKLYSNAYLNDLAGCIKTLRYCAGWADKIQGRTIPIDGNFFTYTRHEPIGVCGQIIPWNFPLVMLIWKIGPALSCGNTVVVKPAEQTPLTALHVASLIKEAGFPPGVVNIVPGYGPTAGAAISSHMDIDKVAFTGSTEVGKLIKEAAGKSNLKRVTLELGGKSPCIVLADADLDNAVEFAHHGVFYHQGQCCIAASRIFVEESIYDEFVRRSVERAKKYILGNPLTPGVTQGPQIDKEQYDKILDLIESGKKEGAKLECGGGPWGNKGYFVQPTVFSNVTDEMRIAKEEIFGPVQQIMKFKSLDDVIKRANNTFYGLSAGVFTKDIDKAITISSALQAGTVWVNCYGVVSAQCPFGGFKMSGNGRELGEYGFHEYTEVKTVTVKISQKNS
JMJD2E inh: JMJD2E (human) inhibition; B2RXH2; JMJD2E catalytic domain, FDH-coupled NADH fluorescence (FDH is formaldehyde dehydrogenase); Potency, µM (top dose mostly 57.1 µM), actives largely listed as inhibitors; 230,000 tested, 1.6% active; active = well fitted inhibition curve with a large enough effect, not every such curve was filed as active; inconclusive = small, poorly fitted or top-dose-only effect, or another doubt; inactive = no such curve, though single readings can be large or run the other way; note: nearly all actives have a fitted effect of over 50% in size
HttQ103 aggreg: mutant huntingtin aggregation inhibition | PC12 HttQ103-GFP aggregates, Acumen cytometry, 40 h | Potency, µM (doses to about 46.1 µM), hits mostly inhibitors | 220,000 tested, 1.1% active; note: nearly all actives have a fitted effect of over 60% in size
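Inducible Q103 Huntingtin exon 1–GFP PC12 line, 1500 cells/well in phenol red free DMEM with 5% equine and 5% calf serum. Tebufenozide 100 nM induced expression; compounds titrated; aggregates quantified by cytometry.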
HTT cytoprotect: protects HTT-Q103 PC12 cells, measured by ATP | Potency, µM (top dose mostly 56.4 µM), hits mostly activators | 230,000 tested, 0.14% active | PC12 HTT-Q103 induced, cytoprotection, ATP luminescence, 40 h | AID 1471; note: nearly all actives have a fitted effect of over 45% in size
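ATP quantification (ATPlite) reports survival of PC12 cells in which tebufenozide, 100 nM final, switches on Htt exon 1 with 103 glutamines linked to GFP; compounds are titrated.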
Each line names hits and unclear results; the compound was inactive in the other large screens. Unless noted, calls come from the whole dose curve; as a rule, active = well fitted curve in the direction sought with a large enough effect; inconclusive = small, poorly fitted or top-dose-only effect, or another doubt; inactive = no such curve, though single readings can be large; an effect the other way counts as inactive or inconclusive.

CCCn1nc([N+](=O)[O-])c(C(C#N)c2nc3ccccc3o2)c(Cl)c1=O (stereo unspecified)	ALDH1A1 block inconclusive, HttQ103 aggreg inconclusive
Cc1ccc(S(=O)(=O)NC(CN2CCOCC2)=NCCNS(=O)(=O)c2ccccc2)cc1	ALDH1A1 block 2.5µM
Cc1cc(C)c(C)c(S(=O)(=O)Nc2ccccc2C(=O)NCCCN2CCOCC2)c1C	JMJD2E inh inconclusive (no result: HPGD inh)
S=C1NCN(C2CCCCC2)CN1CCc1ccccc1	none (no result: HPGD inh)
CCOc1ccc(NC(=O)CC(C)O)cc1 (stereo unspecified)	none (no result: CBFb RUNX1 block, HPGD inh, ALDH1A1 block, JMJD2E inh)
Cc1cc(C)c(C#N)c(Sc2ccccc2N)n1	ALDH1A1 block 25µM, JMJD2E inh inconclusive (no result: HPGD inh)
Cc1[nH]c2ccccc2c1/C=C/C(=O)c1ccncc1	HTT cytoprotect 4µM (no result: HPGD inh, ALDH1A1 block)
OC[C@@H](O)C(O)[C@@H](O)CO (stereo partly specified)	none (no result: HPGD inh, ALDH1A1 block, JMJD2E inh, HttQ103 aggreg, HTT cytoprotect)
CCN(CC)c1ccc(/C=C/c2cc(-c3ccccc3)c3ccccc3n2)cc1	CBFb RUNX1 block inconclusive, ALDH1A1 block 11µM (no result: HPGD inh)
CCOc1ccc(OCC(=O)N2CCOCC2)cc1	none
c1ccc2c(c1)OCC(c1csc3ncnc(N4CCCC4)c13)O2 (stereo unspecified)	HttQ103 aggreg 18µM
O=C(CCN1C(=O)C2CC=C(Cl)CC2C1=O)NCc1ccccc1 (stereo unspecified)	ALDH1A1 block inconclusive
CCCCCCCCCCCC[n+]1ccc2ccccc2c1	HttQ103 aggreg 7.08µM (no result: CBFb RUNX1 block, HPGD inh, ALDH1A1 block, JMJD2E inh)
COC(=O)CN1C(=O)C(O)(CC(=O)c2ccc(C)cc2)c2ccccc21 (stereo unspecified)	ALDH1A1 block 8.9µM
O=C(Nc1ccccc1)C1=C[C@H](c2coc3ccccc3c2=O)C[C@H](OCc2ccc(CO)cc2)O1	none (no result: HPGD inh)
COc1cccc(NS(=O)(=O)c2ccc3c(c2)C2C=CCC2C(c2ccc(C(=O)O)cc2)N3)c1 (stereo unspecified)	ALDH1A1 block 20µM, JMJD2E inh inconclusive (no result: HTT cytoprotect)
COc1cc(N(C)C)c([N+](=O)[O-])cc1C(=O)NC(C)CNc1ccc([N+](=O)[O-])cc1Cl (stereo unspecified)	ALDH1A1 block 1.6µM
O=C(CNC(=O)c1ccncc1)N/N=C/c1ccccn1	none (no result: HPGD inh)
COc1cc(Br)cc2cc(C(=O)N3CCCCC3C)c(=O)oc12 (stereo unspecified)	HPGD inh 13µM, ALDH1A1 block inconclusive
CN1C(C(=O)Nc2ccccn2)C(=O)c2sc(Cl)cc2S1(=O)=O (stereo unspecified)	HTT cytoprotect inconclusive (no result: CBFb RUNX1 block, HPGD inh, ALDH1A1 block, JMJD2E inh)
CC1(OC(=O)CCc2ccccc2)C(=O)C=C2C=C(c3ccc(C#N)cc3)N(CCN3CCOCC3)C=C2C1=O (stereo unspecified)	ALDH1A1 block inconclusive, JMJD2E inh 13µM
CCc1ccc2c(c1)cc(CN(C(=S)Nc1ccc(Cl)cc1)C1CC1)c1nnnn12	ALDH1A1 block inconclusive
Cc1ccc(C(=O)N/C(=C\c2ccco2)C(=O)NCCCn2ccnc2)cc1C	ALDH1A1 block 25µM
O=C(O)c1ccc(NC2=C/C(=N/S(=O)(=O)c3ccccc3)c3ccccc3C2=O)cc1	CBFb RUNX1 block inconclusive, ALDH1A1 block inconclusive, HttQ103 aggreg 16µM (no result: HPGD inh)
CCN1/C(=C/c2ccc3cc(C)ccc3[n+]2C)Sc2ccc3sccc3c21	CBFb RUNX1 block inconclusive, ALDH1A1 block inconclusive (no result: HPGD inh)
CC(C)(C)C(=O)Nc1nc2ccc(S(C)(=O)=O)cc2s1	ALDH1A1 block inconclusive (no result: HPGD inh)
O=c1cc(-c2cc(O)c(O)c(O)c2)oc2cc(O)cc(O)c12	HPGD inh inconclusive, ALDH1A1 block inconclusive, JMJD2E inh 10µM (no result: CBFb RUNX1 block, HttQ103 aggreg, HTT cytoprotect)
COc1ccc(/C=C\C(=O)Nc2ccccc2C(=O)O)cc1OC	HPGD inh inconclusive, ALDH1A1 block inconclusive (no result: HttQ103 aggreg)
COc1cc(C2CC(c3cccnc3)=NN2c2ccc(F)cc2)cc(OC)c1OC (stereo unspecified)	CBFb RUNX1 block inconclusive, ALDH1A1 block inconclusive, JMJD2E inh inconclusive (no result: HPGD inh)
CC1=CC=CC2=NC(=O)CC(C)(C(=O)O)N12 (stereo unspecified)	ALDH1A1 block inconclusive, JMJD2E inh inconclusive (no result: HPGD inh)
COc1ccc(N2CCCn3c2nc2c3c(=O)n(Cc3ccccc3F)c(=O)n2C)cc1	ALDH1A1 block 8.9µM
Cc1ccc(NC(=S)C2=C(O)c3sccc3N(C)S2(=O)=O)cc1	HPGD inh inconclusive, ALDH1A1 block 7.9µM, JMJD2E inh inconclusive, HttQ103 aggreg inconclusive
CC1(C)CC(=O)C2=C(C1)OC(N)=C(C#N)C2c1cccs1 (stereo unspecified)	ALDH1A1 block 22.4µM (no result: HPGD inh)
O=C(CSc1nnc(-c2ccco2)n1Cc1ccccc1)OC1CCCCC1	HPGD inh 25µM, ALDH1A1 block inconclusive, HttQ103 aggreg 32µM
